# Pf growth 48h: inhibits P. falciparum growth in the first generation, 48 h; P. falciparum luciferase growth in erythrocytes, 48 h; Potency, µM (doses to about 28.7 µM), without a hit: top-dose activity change, negative = inhibition, actives largely listed as inhibitors; 310,000 tested, 5.9% active; AID 504832; note: potency is the fitted concentration of half-maximal effect; % is set by controls: 0 for no effect and ±100 for the full control effect
#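 Parasite viability was followed by luminescence of a genomically integrated firefly luciferase. Cultures held 0.1% parasitemia at 2% hematocrit (final), incubated under 5% CO2 at 37 C.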
# Pf growth 96h: P. falciparum growth inhibition at 96 hours; P. falciparum luciferase reporter growth, 96 h; Potency, µM (doses to about 28.7 µM), inactives show at the highest dose activity change, negative = inhibition, usual class: inhibitors; 320,000 tested, 6.9% active; AID 504834; note: potency is the fitted concentration of half-maximal effect; % is set by controls: 0 for no effect and ±100 for the full control effect
#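 Compounds incubated with erythrocytes infected by luciferase-expressing P. falciparum (2% hematocrit, 0.05% parasitemia final) for 96 hours, 37 C in 5% CO2. Growth inhibition scored as decreased luciferase luminescence.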
# AMA1-RON2 inh: AMA1-RON2 (P. falciparum) interaction inhibition. 360,000 tested, 0.2% active. AlphaScreen AMA1-biotinylated RON2 peptide binding. Potency, µM (series often up to 58.2 µM), for inactives: top-dose activity change, negative = inhibition, usual class: inhibitors;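 note: potency is the fitted concentration of half-maximal effect; 0% = vehicle wells and -100% = peptide control; nearly all actives have a fitted effect of over 45% in size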
#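 AMA1 (3D7) with his tag at 25 nM final met compounds first, then biotinylated RON2 peptide at 25 nM; detection used donor plus acceptor beads, 10 µg/mL apiece, read by AlphaScreen after 30 min at room temperature.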
# Shiga toxin inh: Shiga toxin inhibition; Vero cells, Shiga toxin protein synthesis inhibition reporter; inhibition, % at 38.7 µM; 290,000 tested, 9.2% active; AID 2315; in the data active = inhibition mostly above about 28%, no sharp cut-off; inactive = mostly below about 43%; note: 0% is about no effect
# CHX counter: counter-screen hit for Shiga toxin inhibitors, cycloheximide; cell reporter, cycloheximide protein synthesis inhibition counterscreen; max response, %; 300,000 tested, 12% active; in the data active = max response mostly above about 13%, no sharp cut-off; inactive = mostly below about 14%; note: read at 38.3 µM for the half of the compounds with a filed dose; 0% is about no effect
# HCV inh: inhibitors of hepatitis C virus infection | Potency, µM (titrated, usually from 41.8 µM), without a hit: at the top dose activity change, negative = inhibition, usual class: inhibitors | 340,000 tested, 3.4% active | AID 651820 | Huh7.5.1 HCVcc-Cre infection, luciferase reporter, 44 h; note: potency is the fitted concentration of half-maximal effect; % is set by controls: 0 for no effect and ±100 for the full control effect
#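 Seed cells (1,000/well) for 4 h; treat with compound and infect with HCVcc-Cre, moi about 0.5. Incubate 44 h, then detect luciferase activity.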
# * marks the source's active call; other numbers are inactive results; i = inactive; ? = inconclusive; / = not tested or not shown; [ ] = another dose, or the depositor's remark. Most compounds without a hit are left out; they make up all but 21% or so of the library. Unless noted, calls come from the whole dose curve; as a rule, active = well fitted curve in the direction sought with a large enough effect; inconclusive = small, poorly fitted or top-dose-only effect, or another doubt; inactive = no such curve, though single readings can be large; an effect the other way counts as inactive or inconclusive.
SMILES,Pf growth 48h,Pf growth 96h,AMA1-RON2 inh,Shiga toxin inh,CHX counter,HCV inh
O=C(NCC1(N2CCCCC2)CCCCC1)c1cccc(S(=O)(=O)Nc2ccc(F)cc2)c1,8.3µM*,?,4%,/,/,-4%
O=C(Cn1cc([N+](=O)[O-])cn1)NCCc1nc2ccccc2[nH]1,19%,9.3µM*,98%,11,4,9%
CSc1cccc(NC(=O)c2sc3nc4n(c(=O)c3c2C)CCC4)c1,41%,?,-11%,50*,17*,?
CC(C)NC(=O)N(C)C[C@H]1Oc2c(cccc2N(C)C)C(=O)N([C@H](C)CO)C[C@@H]1C,/,/,0%,/,/,4%
CCOC(=O)N1CCN(C(=O)CCCOc2ccccc2)CC1,162%,/,8%,113*,29*,-5%
C/C(=N\NC(=O)c1ccoc1C)c1cccnc1,53%,i,1%,0,42*,27%
S=C(NCc1ccco1)Nc1ccc(Cl)cc1,43%,45%,-4%,16,15*,28%
CC(C)CCNC(=O)c1cc2c(=O)n3ccccc3nc2s1,43%,1%,3%,41*,20*,-15%
CCCC(=O)OCC(=O)Nc1ccc2c(c1)OCO2,0%,26%,-2%,29,15*,-7%
O=C(NCc1ccccc1)C1=C[C@H](c2coc3ccccc3c2=O)C[C@H](OCCCCO)O1,?,10µM*,2%,-12,1,-10%[8.37 µM]
CC1(C(=O)O)CCN1C(=O)c1ccccc1F (stereo unspecified),/,/,6%,/,/,/
CCc1cc(C(=O)NC(C)C2CCCO2)cs1 (stereo unspecified),54%,-19%,-1%,62*,40*,8%
Cc1ccc(O)c(CNCCNCc2cc(C)ccc2O)c1,7.4µM*,2.6µM*,114%,/,/,?
Cc1nnc(N2CCOCC2)c2nn(-c3ccccc3)c(C)c12,-7%,?,-2%,-9,-5,22%
CC(=O)NC(CC(=O)Nc1nc(-c2ccc(N(C)S(C)(=O)=O)cc2)cs1)c1ccccc1 (stereo unspecified),?,?,1%,-5,-2,11µM*
CCCCn1c(CN(Cc2ccccc2)Cc2ccccc2)nc2c1c(=O)n(C)c(=O)n2C,/,/,-9%,/,/,11%
C/C=C(\C)C(=O)NCCN1C2=NC[C@H](Cc3ccccc3)N2C[C@@H]1Cc1ccc(OC)cc1,/,/,-4%,/,/,12%
COc1cc(OC)cc(C(=O)NC(=S)Nc2nc(-c3cc4ccccc4o3)cs2)c1,30%,78%,-5%,-7,-1,12%
CCn1c(SCC(=O)c2ccc(Cl)cc2)nnc1C(C)C,32%,?,0%,116*,34*,0%
COC(=O)[C@@]12CCCN1[C@H](c1ccc(-c3ccccc3)cc1)[C@@H]1C(=O)N(C)C(=O)[C@@H]12,7.4µM*,?,1%,/,/,-10%
OC[C@@H]1CN(Cc2ccccc2)C[C@H](n2cnc3c(NC4CCCC4)ncnc32)O1,/,/,3%,/,/,/
COc1cc2oc3cc(C)oc(=O)c3c2cc1OC,?,-26%,-5%,26,5,-23%
CC1Cc2nc(SCC(=O)Nc3ccc4c(c3)OCO4)n(Cc3ccccc3)c(=O)c2S1 (stereo unspecified),2.3µM*,-5%,-2%,83*,56*,-26%
CC1CCc2sc(C(=O)NC(C)C3CCCO3)cc2C1 (stereo unspecified),123%,6%,-7%,88*,40*,6%
COc1ccc(C)cc1S(=O)(=O)N1CCC2(CC1)OCCN2S(=O)(=O)c1cccs1,?,?,-2%,/,/,-22%
SMILES,Pf growth 48h,Pf growth 96h,AMA1-RON2 inh,Shiga toxin inh,CHX counter,HCV inh
NC(=O)N/N=C/c1ccc(OCc2cccc(Cl)c2)cc1,26%,3%,8%,41,-1,-3%
O=C(NCc1ccccc1Cl)c1cc(C(=O)C2CC2)c[nH]1,?,-9%,-7%,-15,1,-29%
COc1ccc(S(=O)(=O)NCc2cc(-c3ccccc3Cl)no2)cc1,10µM*,-13%,15%,-12,-5,5%
O=C(CSc1ccccn1)N1CCN(c2cccc(Cl)c2)CC1,0%,/,1%,16,-2,-14%
CCCc1cc(=O)oc2cc(C)cc(OCC(=O)Nc3cccnc3)c12,0.15µM*,0.093µM*,0%,-10,-3,?
CC1=NN(CCc2ccccn2)C(=O)CC1,/,/,21%,/,/,30%
N/C(=N\OC(=O)Cc1ccc(-c2ccccc2)cc1)c1ccncc1,?,6%,-1%,14,6,7%
Cn1nc(C(F)(F)F)c(C(=O)Nc2ccc(F)cc2F)c1Sc1ccc(C(F)(F)F)cc1,?,8.3µM*,8%,-3,-3,-8%
NCC(O)(c1ccc(Cl)cc1)c1ccc(Cl)cc1,?,4.7µM*,9%,-7,5,?
COc1cccc(CN2CCC2(C)C(=O)Nc2ccc3c(c2)OCO3)c1F (stereo unspecified),/,/,0%,/,/,/
S=C(NCc1ccco1)Nc1cccc(Cl)c1Cl,10%,14%,8%,48,9,-23%
CCc1cc(C(=O)NNC(=S)NCC2CCCO2)cs1 (stereo unspecified),122%,0%,45%,-5,10,-12%
CCN(CC)c1cc2nc(C)n(Cc3ccccc3)c(=O)c2cc1NC(=O)C1CC1,7.4µM*,18%,0%,1,-2,?
